# Reference: ChEMBL document CHEMBL4513216, “Probing the Open Global Health Chemical Diversity Library for Multistage-Active Starting Points for Next-Generation Antimalarials” (ACS Infect Dis, 2020)
# The whole screen tested about 68,000 compounds, of which about 2,700 (4%) showed an effect of 50% or more. This excerpt belongs to a sample that is enriched for strong results.
# Tested on: Plasmodium berghei
# Test: Screen against P. berghei liver stage (PbLuc), transformed with Luciferase, at 2uM
# Format: functional, HepG2
# Details: tested at 2 uM
row,Compound,INHIBITION [%]
1,CC(C)c1ccc(C(N)c2cccs2)cc1 (stereo not drawn),-61.99
2,CCc1nc2n(n1)CC(NCc1cc(OC)c3c(c1)OCO3)CC2 (stereo not drawn),40.24
3,O=C(N1CCCC1)N1CCC2(CC1)CN(c1cccnc1)C(=O)CO2,39.86
4,CCc1nc(CN2CCCC(N(C)CCc3cccs3)C2)no1 (stereo not drawn),-14.04
5,CCC(C)(C)C(=O)Nc1ccc2ccn(CC(=O)NC)c2c1,24.51
6,CC(C)Nc1cccc(CC2CCN(S(C)(=O)=O)CC2)n1,52.82
7,Cc1nc(CN(Cc2ccccc2F)C2CCC2)no1,-3.11
8,Cc1nsc(N2CCN(C(=O)Nc3cccc(F)c3)CC2)n1,45.82
9,O=C(c1cnccn1)N1CCOCC2(CCN(C3CCOCC3)C2)C1 (stereo not drawn),26.14
10,O=C(NC1CC1)[C@@H]1CCO[C@@H]2CCN(CCc3ccccc3)C[C@@H]21,8.88
11,CC(C)Nc1nc2c(s1)C(=O)CN(CC1CC1)C2,-17.3
12,O=C(NCc1cc(-c2ccccc2)no1)NC1CCCCNC1=O (stereo not drawn),65.38
13,COc1cn(-c2ccccc2)nc1C(=O)NCCCN1CCCC(C)C1 (stereo not drawn),20.11
14,CCC[C@@H]1CN(Cc2cc(OC)c3c(c2)OCO3)C[C@H]1C(=O)O,57.75
15,Cn1cc(N2C[C@@H]3CN(CC4CCOCC4)C[C@@H]3C2=O)cn1,-1.69
16,Cc1cnn(CC2CCCCN2C(=O)c2ccccc2-n2cccn2)c1 (stereo not drawn),37.68
17,CSc1ccsc1C(=O)NC(C)c1ccc2c(c1)CCC(=O)N2 (stereo not drawn),0.48
18,CC(c1ccc(S(N)(=O)=O)cc1)N(C)C(=O)c1ccccc1I (stereo not drawn),-28.49
19,CC(NCc1ccccc1Br)c1ccc2[nH]c(=O)[nH]c2c1 (stereo not drawn),20.28
20,CCc1noc(CN2CCCC(Cn3nc(C)nc3C)C2)n1 (stereo not drawn),21.39
21,CN(Cc1ccc(O)cc1)C(=O)NC1CCCN(c2ncccn2)C1 (stereo not drawn),36.95
22,Cc1ccc(-n2ccnc2-c2cn(C3CCNCC3)nn2)c(Cl)c1,36.26
23,O=C(NCC1CC1)C1CN(C(=O)c2cccnc2)CC12CCOCC2 (stereo not drawn),-1.37
24,Cc1cc(C)c(C(=O)N2CCc3c(ncn3CCc3ccccc3)C2)[nH]1,0.51
25,CN(C)C(=O)COc1ccccc1CN1CCCC2(C1)CN(C)C(=O)O2 (stereo not drawn),-38.26
26,O=C1CC(c2ccccc2F)c2c(n3ccsc3nc2=O)N1 (stereo not drawn),25.47
27,COCC(=O)N1CCCC1c1cc(Nc2nnc(C)s2)nc(C)n1 (stereo not drawn),10.43
28,Cc1cc(C)c(CNC(=O)N2CCN(c3cnccn3)CC2)c(=O)[nH]1,63.95
